Measured values taken from PubChem BioAssay (NCI).
This is part of a sample that, as a whole, favours compounds with a hit. Of some 79,000 tested, about 15% had one in any assay. Cut-off read from the data, not from the text of the source: active = growth inhibition above about 70%; inactive = the rest.

What was measured:
[1] = NCI Yeast Anticancer Drug Screen. Data for the rad50 strain (AID 155);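 note: 0% = growth of vehicle-only cultures of the same strain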; conditions: S. cerevisiae rad50 strain growth inhibition; at 50.0 µM; hits give high values
How it was run: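 DNA repair mutant yeast, compound exposure, growth read-out; inhibition is taken relative to vehicle.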

[2] = NCI Yeast Anticancer Drug Screen. Data for the mec2-1 strain (AID 157); conditions: S. cerevisiae mec2-1 strain, at 50.0 µM, hits give high values
How it was run: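 Using mec2-1 yeast: add compound, measure growth, express inhibition versus vehicle-treated cultures.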

[3] = NCI Yeast Anticancer Drug Screen. Data for the sgs1 mgt1 strain (AID 161);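 note: 0% = growth of cultures given vehicle only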; conditions: S. cerevisiae sgs1 mgt1 strain, at 50.0 µM, hits give high values
How it was run: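 Percent growth inhibition was derived by comparing compound-exposed mutant yeast with vehicle-exposed cultures. The strain carries alterations in DNA damage repair.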

[4] = NCI Yeast Anticancer Drug Screen. Data for the cln2 rad14 strain (AID 165);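 note: 0% = growth equal to vehicle treated cultures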; conditions: S. cerevisiae cln2 rad14 strain, at 50.0 µM, hits give high values
How it was run: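 Yeast strain cln2 rad14, bearing defects in cell cycle control and DNA repair, serves as the test system; values reflect growth inhibition compared with vehicle.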

[5] = NCI Yeast Anticancer Drug Screen. Data for the bub3 strain (AID 167); conditions: S. cerevisiae bub3 mutant strain, at 50.0 µM, hits give high values
How it was run: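 In this screen, a yeast mutant lacking normal mitotic checkpoint function is challenged with compound. Relative growth versus vehicle gives the inhibition value.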

[6] = NCI Yeast Anticancer Drug Screen. Data for the mlh1 rad18 strain (AID 175); conditions: S. cerevisiae mlh1 rad18 strain growth inhibition; at 50.0 µM; hits give high values
How it was run: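 Steps: expose repair-defective yeast to compound; measure growth; express inhibition against vehicle-treated controls.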

Measured: growth inhibition

N#CC(CC(=O)c1ccccc1)c1ccccc1Cl (configuration not stated)
inactive: [1] 17.2% | [2] 24.9% | [3] 31.3% | [4] 17.6% | [5] 40.4% | [6] 22%

Cc1c2oc3c(C)ccc(C(=O)NCCc4ccccn4)c3nc-2c(C(=O)NCCc2ccccn2)c(N)c1=O
inactive: [1] 5.9% | [2] -8.05% | [3] 4.05% | [4] 4.9% | [5] -5.45% | [6] -6.9%

C=CCC(C(=O)NC(N)=O)c1ccccc1 (configuration not stated)
inactive: [1] 3.9% | [2] -7.65% | [3] -11.3% | [4] 19.5% | [5] 8.05% | [6] 0.35%

COc1cc(NS(=O)(=O)c2ccccc2)c2nc3ccc(Cl)cc3nc2c1
inactive: [1] 3.6% | [2] -8.4% | [3] -25.1% | [4] 3.3% | [5] -7.25% | [6] 12.3%

CC1(c2ccccc2)OCCS1 (configuration not stated)
inactive: [1] 40.7% | [2] 21.1% | [3] 19.8% | [4] 14.6% | [5] 1.1% | [6] 28.8%

CCCC(=O)Oc1c(Cl)cc(Cl)cc1-c1ccccc1
inactive: [1] 12.8% | [2] 12.9% | [3] 37.9% | [4] 8.1% | [5] 28.6% | [6] 1.45%

CCOC(=O)c1ccc(OC)c2[nH]c3c(c(=O)c12)C(=O)c1[nH]c2c(OC)ccc(C(=O)OCC)c2c(=O)c1C3=O
inactive: [1] -25.4% | [2] 15.6% | [3] -23.2% | [4] -17.9% | [5] -0.25% | [6] -25.2%

CC(=O)OCCOC(C)=O
inactive: [1] 15.2% | [2] 4.35% | [3] -5.1% | [4] 19.9% | [5] 21.3% | [6] 1.45%

CC(C)Cc1ncnc2n[nH]nc12
inactive: [1] 1.65% | [2] 8.5% | [3] 35.5% | [4] 35.4% | [5] 20.4% | [6] 17.8%

NC(CCSCC(F)F)C(=O)O (configuration not stated)
inactive: [1] 19.4% | [2] 8.9% | [3] 3.95% | [4] 6.95% | [5] -22% | [6] 25.4%

COc1ccc(/C=C\c2cc(OC)c(OC)c(OC)c2)cc1OCC(=O)O
inactive: [1] -5.95% | [2] -1.75% | [3] 13% | [4] 8.65% | [5] -10.4% | [6] -52.5%

CC(Cc1ccco1)(C(=O)O)C(=O)O
inactive: [1] 11.8% | [2] 16.3% | [3] -14.8% | [4] -1.3% | [5] -11.8% | [6] -11.6%

CC1(COC(=O)C2(C)CO2)CO1 (configuration not stated)
inactive: [1] 28.2% | [2] 9.95% | [3] -6.1% | [4] 4.7% | [5] -25.2% | [6] -78.2%

O=C(CN1CCCC1)Nc1ccc2c(c1)C1Oc3ccccc3CC1CO2 (configuration not stated)
inactive: [1] 7.65% | [2] 4.2% | [3] 5.55% | [4] 11.6% | [5] -12.7% | [6] 30.6%

Cn1nnc(CC[N+]2(C)CCOCC2)n1
inactive: [1] -3.35% | [2] 3.45% | [3] -3.35% | [4] -24.5% | [5] 6.05% | [6] 3.9%

COc1cc(CNC(=S)CCCCCCCCCCC(C)C)ccc1O
inactive: [1] -20.1% | [2] -23.6% | [3] -4.5% | [4] -26.4% | [5] 15.2% | [6] -21.4%

O=C1CCC2c3ccccc3C(=O)C2C1 (configuration not stated)
inactive: [1] 6.7% | [2] 4.2% | [3] -1.45% | [4] -19.1% | [5] -14.1% | [6] 9.3%

O=C(Oc1ccccc1)c1ccc(C(=O)Oc2ccccc2)cc1
inactive: [1] 9% | [2] 28.7% | [3] 15.8% | [4] 3.9% | [5] 43.1% | [6] 11.6%

Cc1ccccc1Nc1n[nH]c(=O)n1-c1ccccc1C
inactive: [1] 4.05% | [2] 6.65% | [3] 1.75% | [4] -12.5% | [5] 1.15% | [6] 2.9%

CC(C)c1cccc(C(C)C)c1NC(=O)OC1CCCCC1
inactive: [1] -11.7% | [2] -22.8% | [3] 8.2% | [4] 20.2% | [5] -1.6% | [6] -2.85%

CC(=O)c1sc(-c2nc(C)c(C(=O)/C=C\c3ccc(/C=C\C(=O)c4sc(-c5nc(C)c(C(C)=O)s5)nc4C)cc3)s2)nc1C
inactive: [1] -19.3% | [2] -13.4% | [3] -8.7% | [4] -11.6% | [5] 3.95% | [6] -14.4%

O=S(=O)(O)Cc1ccccc1
inactive: [1] -29.9% | [2] -21.9% | [3] -19.1% | [4] -24.4% | [5] 2.45% | [6] 2.35%

CSC(=S)n1nc(-c2ccccc2)c(N=Nc2ccccc2[N+](=O)[O-])c1-c1ccccc1
inactive: [1] 31.6% | [2] 12.5% | [3] 20.2% | [4] -30.9% | [5] 18.6% | [6] 29.9%

CC(C)C(C)(C(N)=O)C(C)C
inactive: [1] 14.3% | [2] 17.4% | [3] 10.2% | [4] 17.9% | [5] -1.25% | [6] -1.4%

Cc1cc(Cl)c(Cl)cc1N
inactive: [1] -11.6% | [2] -7.2% | [3] 5.6% | [4] -9.65% | [5] 12.1% | [6] 12.4%

CCOC(=O)C(/C=C/C(C)C)(CC)C(=O)OCC
inactive: [1] -8.75% | [2] 11.2% | [3] 8.2% | [4] 44.8% | [5] -6.95% | [6] 24.4%

Clc1cccc(Cl)c1C1SCc2nc3ncccc3n21 (configuration not stated)
inactive: [1] 14.1% | [2] 16.6% | [3] 34.4% | [4] 16.9% | [5] 10.6% | [6] 0.4%

CC[C@]12CCCN3CCc4c(n(c5ccccc45)C(=O)C1)[C@@H]32
inactive: [1] -25.9% | [2] -23.2% | [3] -49.1% | [4] 29.4% | [5] -25.6% | [6] 31.1%

CCCCOC(=O)/C=C\C(=O)NC(=O)NC(C)(C)C
inactive: [1] -7.55% | [2] 1.2% | [3] -4.3% | [4] -33.1% | [5] 5.05% | [6] 3.15%

CC1CC2=C(C1)C(C1(C)C(=O)CC3C(C1=O)C3(C)C)C(C)C2=O (configuration not stated)
inactive: [1] 2.3% | [2] -24.6% | [3] 5.5% | [4] 3.3% | [5] 4.6% | [6] -44.6%

Nc1ccc(S(=O)(=O)NNc2nc(N3CCCCC3)nc(N3CCCCC3)n2)cc1
inactive: [1] -1.3% | [2] 1.95% | [3] 10.2% | [4] 7.9% | [5] -11.7% | [6] -5%

COc1ccc2ccccc2c1Br
inactive: [1] -11.3% | [2] 8.25% | [3] -3.25% | [4] -24.1% | [5] -19.3% | [6] 8.65%

CCCCCCCCCCCC(=O)CCCCCCCCCCC
inactive: [1] 4% | [2] 2.2% | [3] 2.75% | [4] -33.9% | [5] -4.15% | [6] -2.7%

O=c1ncc2ccccc2[nH]1
inactive: [1] -19.9% | [2] -10.7% | [3] -9.6% | [4] -4.3% | [5] -12.8% | [6] -23.9%

CCOC(=O)/C(C#N)=C(O)\C(=C\c1ccc(Cl)cc1)NC(=O)c1ccc(NC(C)=O)cc1
inactive: [1] 8.9% | [2] -0.3% | [3] -17.4% | [4] 9.2% | [5] -8.1% | [6] 5.65%

OCC1COc2cc(Cl)c(Cl)cc2O1 (configuration not stated)
inactive: [1] 47.8% | [2] 9.65% | [3] 33.3% | [4] 15% | [5] 36.9% | [6] 50.2%

CC1CC(=O)N2CCCNC2=C1C#N (configuration not stated)
inactive: [1] -0.55% | [2] 4.6% | [3] 12.8% | [4] 19.2% | [5] 3.75% | [6] 26.1%

CCOc1ccc2nc(NC(=O)CC(C)=O)sc2c1
inactive: [1] -17.6% | [2] -22% | [3] -4.3% | [4] 7.6% | [5] -17.9% | [6] 7.35%

Cc1cccnc1C(=O)O.[Cu+2]
inactive: [1] -9.55% | [2] -0.45% | [3] -29.1% | [4] -45.2% | [5] -32.8% | [6] -7.4%

NC(=O)OCC(COc1ccc(Cl)cc1)OC(=O)c1cc([N+](=O)[O-])cc([N+](=O)[O-])c1 (configuration not stated)
inactive: [1] 29.2% | [2] 23.9% | [3] 20.4% | [4] 17.6% | [5] 14.3% | [6] 8.75%

C=C1C(=O)OC2CCC3OC(C)(C)OC3C12 (configuration not stated)
inactive: [1] 6.2% | [2] 17.5% | [3] 15.4% | [4] -16.9% | [5] 31.9% | [6] 10.6%

COc1cccc(CNc2ncnc3nc[nH]c23)c1
inactive: [1] 16.5% | [2] 1.85% | [3] 14.7% | [4] 4% | [5] -3.85% | [6] 24.6%
